PubChem BioAssay (Tox21)
Where “and” joins values, the source holds several entries; their conditions need not be identical. Equal values may be shown once. Inconclusive results are not listed. A call without a number means that no potency is given here. Calls of active or inactive are those of the source. Unless noted, the call rests on the fitted dose curve; in most records, active means well fitted curve in the direction sought with a large enough effect in the repeat runs; inconclusive means weak or mixed curves; inactive means no such curve, though single readings can be large; an effect the other way counts as inactive or inconclusive.

What was measured:
[1] = qHTS assay to identify small molecule agonists of the estrogen receptor alpha (ER-alpha) signaling pathway in the presence of an antagonist - cell viability counter screen (AID 1259386);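 further: cells exposed to compounds for 22 h at 37 °C before the viability read; nearly all actives have a fitted effect of over 30% in size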; further: potency means the concentration at half of the fitted maximal effect
Summary of the method: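 Viability counter screen using VM7Luc4E2 (full-length ER-alpha, four ERE-luciferase). The cells were treated with compounds alongside ICI-182,780 10.0nM for 22hr, and live-cell protease fluorescence was quantified with CellTiter-Fluor.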

[2] = qHTS assay to identify small molecule antagonists of the progesterone receptor (PR) signaling pathway - cell viability counter screen (AID 1346798); further: nearly all actives have a fitted effect of over 50% in size; further: potency means the concentration at half of the fitted maximal effect
Summary of the method: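 Viability was determined by ATP-based luminescence (CellTiter-Glo) in PR-UAS-bla HEK293T cells cultured in 2% charcoal-stripped serum and incubated 16 hr with compounds under R5020 stimulation.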

[3] = qHTS assay to identify small molecule agonists of the progesterone receptor (PR) signaling pathway - cell viability counter screen (AID 1346799; calls by dose curve; further: nearly all actives have a fitted effect of over 45% in size; further: potency means the concentration at half of the fitted maximal effect)
Summary of the method: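 Viability was scored by ATP luminescence (CellTiter-Glo, 30 min, room temperature) in the same wells used for the reporter readout, after 16 hr compound exposure of PR-UAS-bla HEK293T cells.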

[4] = qHTS assay to identify small molecule antagonists of the TGF-beta/Smad signaling pathway - cell viability counter screen (AID 1346824); further: nearly all actives have a fitted effect of over 50% in size; further: potency means the concentration at half of the fitted maximal effect
Summary of the method: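 Cytotoxicity counter-screen run in the same wells as the beta-lactamase Smad reporter read: CellTiter-Glo luminescence after 30 min at room temperature. HEK 293T SBE-bla cells had 5 hr compound exposure at 37 C with TGF-beta1 (0.25 ng/mL stock).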

[5] = qHTS assay to identify small molecule agonists of the TGF-beta/Smad signaling pathway - cell viability counter screen (AID 1346829); further: nearly all actives have a fitted effect of over 45% in size; further: potency means the concentration at half of the fitted maximal effect
Summary of the method: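 HEK 293T SBE-bla line, 5 hr compound exposure at 37 C, multiplexed CellTiter-Glo viability read by luminescence.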

[6] = biological target: Thyrotropin-releasing hormone receptor (Homo sapiens) (UniProt P34981); test: qHTS assay to identify small molecule antagonists of the thyrotropin-releasing hormone receptor (TRHR) signaling pathway (AID 1346877; active means well fitted inhibition curve with a large enough effect in the repeat runs, not every such curve was filed as active; further: series mostly up to about 51 µM)
Chain of Thyrotropin-releasing hormone receptor (Homo sapiens) (P34981 whole entry, looked up): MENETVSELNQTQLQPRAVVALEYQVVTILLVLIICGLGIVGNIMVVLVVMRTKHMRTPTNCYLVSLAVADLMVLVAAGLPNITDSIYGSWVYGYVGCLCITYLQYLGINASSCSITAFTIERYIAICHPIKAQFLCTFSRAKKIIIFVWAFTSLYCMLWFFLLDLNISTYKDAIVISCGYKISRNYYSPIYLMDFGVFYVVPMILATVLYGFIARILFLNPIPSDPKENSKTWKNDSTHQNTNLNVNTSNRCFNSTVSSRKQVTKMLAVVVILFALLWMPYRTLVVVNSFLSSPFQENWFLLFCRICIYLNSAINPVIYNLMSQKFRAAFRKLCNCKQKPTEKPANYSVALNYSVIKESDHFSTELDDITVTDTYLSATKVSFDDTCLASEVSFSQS
Summary of the method: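 Following an 18 h incubation at 37 °C and a 2 h calcium dye load, TRHR-HEK293 cells were exposed to compound (5 min, room temperature) and challenged with TRH, 1 nM final.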

[7] = biological target: Thyrotropin-releasing hormone receptor (Homo sapiens) (UniProt P34981); test: qHTS assay to identify small molecule agonists of the thyrotropin-releasing hormone receptor (TRHR) signaling pathway (AID 1346891; calls by dose curve;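 further: HEK293 cells expressing TRHR with calcium dye readout; series mostly up to about 58 µM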)
Summary of the method: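 Kinetic fluorescence (3 min, 1 s intervals) reported intracellular calcium after compound transfer onto TRHR-Hek293 cells pre-loaded with dye for 2 h at 37 °C.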

[8] = qHTS assay to identify small molecule agonists of the TGF-beta/Smad signaling pathway (AID 1346859; active means well fitted activation curve with a large enough effect in the signal ratio in the repeat runs, not every such curve was filed as active; the % refers to the signal ratio; further: series mostly up to about 77 µM)
Summary of the method: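 Dual-wavelength fluorescence (460/530 nm emission) quantified beta-lactamase expression under the Smad binding element in HEK 293T cells following 5 hr compound treatment at 37 C.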

Question: With `Clc1ccc2cc3ccccc3cc2c1` as the compound, how does the Potency [1] read?
Answer: inactive

Question: And the Potency [2]?
Answer: inactive

Question: What about the Potency [3] of the same compound?
Answer: inactive

Question: And the Potency [4]?
Answer: inactive

Question: What about the Potency [5] of the same compound?
Answer: inactive

Question: What about the Potency [6] of the same compound?
Answer: inactive

Question: And the Potency [7]?
Answer: inactive

Question: What does the source list for `O=C1C=CC(=O)N1`?
Answer: Potency [1]: 70.4 µM (active); Potency [2]: 55.9 µM (active); Potency [3]: 62.8 µM (active); Potency [6]: inactive; Potency [7]: inactive

Question: For `CCCCCCCCCCCCc1ccc(O)cc1`, which Potency [1] is on record?
Answer: 68.6 µM (active)

Question: What about the Potency [2] of the same compound?
Answer: 54.5 µM (active)

Question: What about the Potency [3] of the same compound?
Answer: 30.6 µM (active)

Question: What about the Potency [5] of the same compound?
Answer: 49 µM (active)

Question: Which results are given for `CCCCCCCC[P+](CCCCCCCC)(CCCCCCCC)CCCCCCCC`?
Answer: Potency [1]: 2.71 µM (active); Potency [2]: 15.3 µM (active); Potency [4]: 21.7 µM (active); Potency [5]: 17.3 µM (active); Potency [6]: inactive; Potency [7]: inactive

Question: For `CCOc1nc2cccc(C(=O)OC(C)OC(=O)OC3CCCCC3)c2n1Cc1ccc(-c2ccccc2-c2nn[nH]n2)cc1` (stereo unspecified), which Potency [1] is on record?
Answer: inactive

Question: What about the Potency [2] of the same compound?
Answer: 21.7 µM (active)

Question: Which Potency [1] does the source give for `CC/C(=C(\c1ccc(O)cc1)c1ccc(OCCN(C)C)cc1)c1ccccc1` here?
Answer: 68.7 µM (active)

Question: And the Potency [2]?
Answer: 27.4 µM (active)

Question: And the Potency [3]?
Answer: 27.4 µM (active)

Question: And the Potency [4]?
Answer: 61.8 µM (active)

Question: What about the Potency [5] of the same compound?
Answer: 55.1 µM (active)

Question: What about the Potency [7] of the same compound?
Answer: inactive

Question: With `C=CC(=O)OCCn1c(=O)n(CCOC(=O)C=C)c(=O)n(CCOC(=O)C=C)c1=O` as the compound, how does the Potency [1] read?
Answer: 48.6 µM (active)

Question: And the Potency [2]?
Answer: 21.7 µM (active)

Question: And the Potency [3]?
Answer: 43.3 µM (active)

Question: What about the Potency [4] of the same compound?
Answer: inactive

Question: What about the Potency [6] of the same compound?
Answer: inactive

Question: And the Potency [7]?
Answer: inactive

Question: For `N=C1N=C(N)c2ccccc21`, which Potency [1] is on record?
Answer: inactive

Question: What about the Potency [2] of the same compound?
Answer: inactive

Question: And the Potency [3]?
Answer: inactive

Question: And the Potency [4]?
Answer: inactive

Question: And the Potency [5]?
Answer: inactive

Question: And the Potency [8]?
Answer: inactive

Question: And the Potency [6]?
Answer: inactive

Question: And the Potency [7]?
Answer: inactive

Question: With `NC(=O)N1C(=O)C(C(=O)c2cc(Cl)cs2)c2cc(F)c(Cl)cc21` (stereo unspecified) as the compound, how does the Potency [1] read?
Answer: 24.3 µM (active)

Question: And the Potency [2]?
Answer: 30.6 µM (active)

Question: What about the Potency [3] of the same compound?
Answer: 43.3 µM (active)

Question: What about the Potency [4] of the same compound?
Answer: inactive

Question: What about the Potency [5] of the same compound?
Answer: inactive

Question: And the Potency [8]?
Answer: inactive

Question: What about the Potency [6] of the same compound?
Answer: inactive

Question: And the Potency [7]?
Answer: inactive

Question: What does the source list for `CN(C/C=C/C#CC(C)(C)C)Cc1cccc2ccccc12`?
Answer: Potency [1]: inactive; Potency [2]: 26.6 µM (active); Potency [4]: inactive; Potency [5]: inactive; Potency [8]: inactive; Potency [6]: inactive; Potency [7]: inactive

Question: Which results are given for `c1cc(C(c2ccc(OCC3CO3)cc2)c2ccc(OCC3CO3)cc2)ccc1OCC1CO1` (stereo unspecified)?
Answer: Potency [1]: inactive; Potency [2]: inactive; Potency [4]: inactive

Question: Which Potency [1] does the source give for `C[C@]12CCC(=O)C=C1CC[C@@H]1[C@@H]2[C@@H](O)C[C@@]2(C)[C@H]1CC[C@]2(O)C(=O)COC(=O)CCC(=O)O` here?
Answer: inactive

Question: And the Potency [2]?
Answer: inactive

Question: What about the Potency [4] of the same compound?
Answer: inactive

Question: What about the Potency [5] of the same compound?
Answer: inactive

Question: What about the Potency [8] of the same compound?
Answer: inactive

Question: What about the Potency [6] of the same compound?
Answer: inactive

Question: What about the Potency [7] of the same compound?
Answer: inactive

Question: With `C[C@@H]1C[C@H]2[C@@H]3CCC4=CC(=O)C=C[C@]4(C)[C@@]3(Cl)[C@@H](O)C[C@]2(C)[C@@]1(OC(=O)c1ccco1)C(=O)CCl` as the compound, how does the Potency [1] read?
Answer: inactive

Question: And the Potency [2]?
Answer: inactive

Question: And the Potency [3]?
Answer: inactive

Question: What about the Potency [4] of the same compound?
Answer: inactive

Question: What about the Potency [5] of the same compound?
Answer: inactive

Question: And the Potency [6]?
Answer: inactive

Question: What about the Potency [7] of the same compound?
Answer: inactive

Question: For `Cc1cc(O)c(C(C)(C)C)cc1Sc1cc(C(C)(C)C)c(O)cc1C`, which Potency [1] is on record?
Answer: 48.5 µM (active)

Question: What about the Potency [2] of the same compound?
Answer: 30.6 µM (active)

Question: And the Potency [3]?
Answer: 27.3 µM (active)

Question: And the Potency [4]?
Answer: 48.9 µM (active)

Question: What about the Potency [5] of the same compound?
Answer: 34.6 µM (active)

Question: And the Potency [7]?
Answer: inactive

Question: For `CCCCN(CCCC)c1ccc(C(=O)c2ccccc2C(=O)O)c(O)c1`, which Potency [1] is on record?
Answer: inactive

Question: And the Potency [2]?
Answer: inactive

Question: And the Potency [3]?
Answer: 24.6 µM (active)

Question: What about the Potency [4] of the same compound?
Answer: inactive

Question: What about the Potency [5] of the same compound?
Answer: inactive

Question: What about the Potency [7] of the same compound?
Answer: inactive

Question: What does the source list for `COc1cccc2c1C(=O)c1c(O)c3c(c(O)c1C2=O)C[C@@](O)(C(=O)CO)C[C@@H]3O[C@H]1C[C@H](N)[C@H](O[C@@H]2CCCCO2)[C@H](C)O1`?
Answer: Potency [1]: 23.7 µM (active); Potency [2]: inactive; Potency [3]: inactive; Potency [4]: inactive; Potency [5]: inactive; Potency [8]: inactive; Potency [6]: inactive; Potency [7]: inactive

Question: With `CCCCCCCCNC(C)C(O)c1ccc(SC(C)C)cc1` (stereo unspecified) as the compound, how does the Potency [1] read?
Answer: 33.5 µM (active)

Question: And the Potency [2]?
Answer: 29.8 µM (active)

Question: And the Potency [3]?
Answer: 29.8 µM (active)

Question: What about the Potency [4] of the same compound?
Answer: 21.3 µM (active)

Question: What about the Potency [5] of the same compound?
Answer: 23.9 µM (active)

Question: What about the Potency [6] of the same compound?
Answer: inactive

Question: What about the Potency [7] of the same compound?
Answer: inactive

Question: With `CCCCCCCCOC(=O)c1ccc(O)cc1` as the compound, how does the Potency [1] read?
Answer: inactive

Question: What about the Potency [2] of the same compound?
Answer: inactive

Question: What about the Potency [4] of the same compound?
Answer: inactive

Question: What about the Potency [5] of the same compound?
Answer: inactive

Question: And the Potency [8]?
Answer: inactive

Question: For `CCOC(=O)c1nc(C(Cl)(Cl)Cl)n(-c2ccc(Cl)cc2Cl)n1`, which Potency [1] is on record?
Answer: inactive

Question: What about the Potency [2] of the same compound?
Answer: 61.1 µM (active)

Question: And the Potency [4]?
Answer: inactive

Question: What about the Potency [5] of the same compound?
Answer: inactive

Question: Which results are given for `CCCCCCCCCCCC[N+](C)(C)CCCCCCCCCCCC`?
Answer: Potency [1]: 68.6 µM (active); Potency [2]: 43.3 µM (active); Potency [3]: 19.3 µM (active); Potency [4]: 43.6 µM (active); Potency [5]: 34.7 µM (active); Potency [6]: inactive; Potency [7]: inactive

Question: For `CCCCCCCCCCCCCC[P+](CCCC)(CCCC)CCCC` (tested in a mixture with another compound), which Potency [1] is on record?
Answer: 8.69 µM (active)

Question: What about the Potency [2] of the same compound?
Answer: 30.8 µM (active)

Question: What about the Potency [3] of the same compound?
Answer: 30.8 µM (active)

Question: What about the Potency [4] of the same compound?
Answer: 27.7 µM (active)

Question: And the Potency [5]?
Answer: 31.1 µM (active)

Question: And the Potency [6]?
Answer: inactive

Question: And the Potency [7]?
Answer: inactive

Question: With `OCCCCCCCCCCCCBr` as the compound, how does the Potency [1] read?
Answer: inactive

Question: What about the Potency [2] of the same compound?
Answer: inactive

Question: And the Potency [3]?
Answer: inactive

Question: What about the Potency [4] of the same compound?
Answer: inactive

Question: What about the Potency [5] of the same compound?
Answer: inactive

Question: Which results are given for `C=CC(=O)OCC(CO)(COC(=O)C=C)COC(=O)C=C`?
Answer: Potency [1]: 17.3 µM (active) and 27.3 µM (active); Potency [2]: 17.3 µM (active) and 27.3 µM (active); Potency [3]: 27.4 µM (active) and 30.6 µM (active); Potency [6]: inactive; Potency [7]: inactive
